# Active and inactive are the calls of the source. How the source made its calls: active means hit-call score of the fitted dose curve at least 0.9, where 1 is the maximum; inactive means score below 0.9.
# Columns and labels:
# Details in all cases: mRNA level, 48 h; actives raise or lower the signal
# [1] = read-out: Lipase C (LIPC), LIPC (gene 3990); test: LTEA_HepaRG_LIPC: Life Technologies and Expression Analysis (LTEA) Assay for Lipase C (LIPC) using HepaRG (AID 2283514)
# Outline: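 Read-out is LIPC transcript level by TaqMan qRT-PCR, normalized to three housekeeping genes, after 48 h chemical treatment of human HepaRG liver cells. Curves span eight concentrations topping at 100 uM; activity in either direction scored relative to 0.5% DMSO.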
# [2] = read-out: Lipoprotein lipase (LPL), LPL (gene 4023); test: LTEA_HepaRG_LPL: Life Technologies and Expression Analysis (LTEA) Assay for Lipoprotein lipase (LPL) using HepaRG (AID 2283515)
# Outline: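 Read-out is LPL transcript level by qRT-PCR, normalized to three housekeeping genes and fitted bidirectionally against the DMSO control. Human HepaRG cells received chemicals for 48 h at up to 100 uM.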
# [3] = read-out: MicroRNA 122 (MIR122), gene 406906; test: LTEA_HepaRG_MIR122: Life Technologies and Expression Analysis (LTEA) Assay for MicroRNA 122 (MIR122) using HepaRG (AID 2283516); further: the transcript read is the microRNA miR-122
# Outline: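 Differentiated human HepaRG cells in serum-free induction medium exposed 48 h to 8 half-log concentrations from 100 uM in 0.5% DMSO, duplicate. MIR122 quantified by Fluidigm TaqMan qRT-PCR, normalised to ACTB, GAPDH, POLR2A; fold change fitted bidirectionally versus DMSO.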
# [4] = read-out: matrix metalloproteinase-10 (MMP10), MMP10 (gene 4319); test: LTEA_HepaRG_MMP10: Life Technologies and Expression Analysis (LTEA) Assay for matrix metalloproteinase-10 (MMP10) using HepaRG (AID 2283517)
# Outline: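 Gain or loss of MMP10 mRNA is fitted relative to the 0.5% DMSO vehicle. The human hepatic line HepaRG receives a 48-hour serum-free exposure, in duplicate, with a maximum concentration of 100 uM.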
# [5] = read-out: MYC, MYC (gene 4609); test: LTEA_HepaRG_MYC: Life Technologies and Expression Analysis (LTEA) Assay for MYC using HepaRG (AID 2283518)
# Outline: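 MYC transcript changes, up or down relative to 0.5% DMSO, from TaqMan qRT-PCR normalized to three housekeeping genes. Human HepaRG cultures received chemicals for 48 h at eight half-log concentrations up to 100 uM, in duplicate.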
# [6] = read-out: matrix metalloproteinase-3 (MMP3), MMP3 (gene 4314); test: LTEA_HepaRG_MMP3: Life Technologies and Expression Analysis (LTEA) Assay for matrix metalloproteinase-3 (MMP3) using HepaRG (AID 2283519)
# Outline: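 HepaRG, human; 48 h dosing, 8 conc. (max 100 uM, half-log), duplicate, 0.5% DMSO. Readout: MMP3 transcript by Fluidigm TaqMan qRT-PCR, ACTB/GAPDH/POLR2A-normalised. Gain or loss fitted vs DMSO.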
# [7] = read-out: Nuclear factor NF-kappa-B p105 subunit (Homo sapiens) (UniProt P19838); test: LTEA_HepaRG_NFKB1: Life Technologies and Expression Analysis (LTEA) Assay for Nuclear Factor Kappa B Subunit 1 (NFKB1) using HepaRG (AID 2283521)
# Outline: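 Differentiated human HepaRG cells in serum-free induction medium with 0.5% DMSO were exposed for 48 h to eight half-log concentrations, top 100 uM, in duplicate. NFKB1 mRNA measured by Fluidigm TaqMan qRT-PCR, normalised to ACTB, GAPDH and POLR2A; bidirectional fit versus DMSO.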
# [8] = read-out: Protein phosphatase 2A (PPP2R4), PTPA (gene 5524); test: LTEA_HepaRG_PPP2R4: Life Technologies and Expression Analysis (LTEA) Assay for Protein phosphatase 2A (PPP2R4) using HepaRG (AID 2283522)
# Outline: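 Differentiated human HepaRG cells in serum-free induction medium were exposed 48 h to 8 concentrations (top 100 µM, half-log steps, duplicate) in 0.5% DMSO. PPP2R4 mRNA was measured by TaqMan qRT-PCR, normalised to ACTB, GAPDH and POLR2A, and fitted bidirectionally versus DMSO.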
# [9] = read-out: Phosphatase and tensin (PTEN), PTEN (gene 5728); test: LTEA_HepaRG_PTEN: Life Technologies and Expression Analysis (LTEA) Assay for Phosphatase and tensin (PTEN) using HepaRG (AID 2283523)
# Outline: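 Read-out is PTEN transcript level by multiplexed TaqMan qRT-PCR after 48 h chemical treatment of human HepaRG cultures in serum-free induction medium. Concentrations spanned 100 uM downward in half-log steps, 0.5% DMSO throughout; activity fitted in both directions against vehicle.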
# [10] = read-out: solute carrier (SLC22A1), SLC22A1 (gene 6580); test: LTEA_HepaRG_SLC22A1: Life Technologies and Expression Analysis (LTEA) Assay for solute carrier (SLC22A1) using HepaRG (AID 2283524)
# Outline: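 HepaRG (human liver line), 48 h dosing in serum-free induction medium; 8 conc., half-log down from 100 uM, 0.5% DMSO vehicle, duplicates. Endpoint: SLC22A1 mRNA, qRT-PCR, housekeeping-normalized; gain/loss fit vs DMSO.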
# [11] = read-out: Pyruvate Dehydrogenase Kinase 4 (PDK4), PDK4 (gene 5166); test: LTEA_HepaRG_PDK4: Life Technologies and Expression Analysis (LTEA) Assay for Pyruvate Dehydrogenase Kinase 4 (PDK4) using HepaRG (AID 2283525)
# Outline: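 In this multiplexed human HepaRG expression assay, cells are treated 48 h with test chemicals across an eight-point range starting at 100 uM. PDK4 mRNA changes, normalized to ACTB/GAPDH/POLR2A, are fitted in both directions relative to vehicle.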
# [12] = read-out: NAD(P)H dehydrogenase [quinone] 1 (NQO1), NQO1 (gene 1728); test: LTEA_HepaRG_NQO1: Life Technologies and Expression Analysis (LTEA) Assay for NAD(P)H dehydrogenase [quinone] 1 (NQO1) using HepaRG (AID 2283526)
# Outline: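 Differentiated human HepaRG cells in serum-free induction medium, dosed in duplicate for 48 h at 8 half-log concentrations up to 100 uM in 0.5% DMSO. NQO1 mRNA by qRT-PCR normalized to ACTB, GAPDH, POLR2A; bidirectional fit versus DMSO baseline.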
# [13] = read-out: succinate dehydrogenase complex iron sulfur subunit B (SDHB), SDHB (gene 6390); test: LTEA_HepaRG_SDHB: Life Technologies and Expression Analysis (LTEA) Assay for succinate dehydrogenase complex iron sulfur subunit B (SDHB) using HepaRG (AID 2283528)
# Outline: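 HepaRG cells (~100,000/well, plated 48 h) exposed in duplicate for 48 h in serum-free induction medium to 8-point half-log series from 100 uM in 0.5% DMSO; mRNA by qRT-PCR normalised to ACTB, GAPDH, POLR2A; bidirectional fit versus DMSO.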
# [14] = read-out: Signal transducer and activator of transcription 3 (Homo sapiens) (UniProt P40763); test: LTEA_HepaRG_STAT3: Life Technologies and Expression Analysis (LTEA) Assay for Signal transducer and activator of transcription (STAT3) using HepaRG (AID 2283529)
# Outline: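 Read-out is STAT3 mRNA level by qRT-PCR, normalized to three housekeeping genes, in human HepaRG liver cells treated for 48 h. Concentrations ran from 100 uM downward in half-log steps; curves were fitted for gain or loss relative to 0.5% DMSO.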
# [15] = read-out: solute carrier (SLCO1B1), SLCO1B1 (gene 10599); test: LTEA_HepaRG_SLCO1B1: Life Technologies and Expression Analysis (LTEA) Assay for solute carrier (SLCO1B1) using HepaRG (AID 2283530)
# Outline: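 SLCO1B1 transcript levels were quantified by TaqMan qRT-PCR using three housekeeping genes for normalization. This followed 48 h chemical exposure (100 uM top, half-log, 8 points, 0.5% DMSO) of HepaRG liver cells, with gain or loss fitted relative to DMSO.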
# [16] = read-out: sulfotransferase 2A1 (SULT2A1), SULT2A1 (gene 6822); test: LTEA_HepaRG_SULT2A1: Life Technologies and Expression Analysis (LTEA) Assay for sulfotransferase 2A1 (SULT2A1) using HepaRG (AID 2283531)
# Outline: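 Expression change of SULT2A1, by qRT-PCR with three housekeeping-gene normalization, was scored bidirectionally versus DMSO. Cells: differentiated HepaRG, dosed in duplicate for 48 h across 8 points, highest 100 µM, half-log dilution, 0.5% DMSO.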
# [17] = read-out: Transforming Growth Factor (TGFB1), TGFB1 (gene 7040); test: LTEA_HepaRG_TGFB1: Life Technologies and Expression Analysis (LTEA) Assay for Transforming Growth Factor (TGFB1) Transporter using HepaRG (AID 2283533)
# Outline: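 TGFB1 transcript measured by qRT-PCR with normalisation to three housekeeping genes (ACTB, GAPDH, POLR2A); human HepaRG line treated in duplicate for 48 hr with an 8-point series topping at 100 uM, 0.5% DMSO vehicle, bidirectionally fitted.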
# [18] = read-out: Paternally Expressed 10 (PEG10), PEG10 (gene 23089); test: LTEA_HepaRG_PEG10: Life Technologies and Expression Analysis (LTEA) Assay for Paternally Expressed 10 (PEG10) using HepaRG (AID 2283520)
# Outline: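 Differentiated HepaRG cells exposed 48 h in serum-free induction medium to eight half-log concentrations topping at 100 uM, 0.5% DMSO, in duplicate. PEG10 mRNA quantified by TaqMan qRT-PCR, normalized to ACTB, GAPDH and POLR2A; bidirectional fit versus DMSO.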
# Chain of Signal transducer and activator of transcription 3 (Homo sapiens) (P40763 whole entry, looked up): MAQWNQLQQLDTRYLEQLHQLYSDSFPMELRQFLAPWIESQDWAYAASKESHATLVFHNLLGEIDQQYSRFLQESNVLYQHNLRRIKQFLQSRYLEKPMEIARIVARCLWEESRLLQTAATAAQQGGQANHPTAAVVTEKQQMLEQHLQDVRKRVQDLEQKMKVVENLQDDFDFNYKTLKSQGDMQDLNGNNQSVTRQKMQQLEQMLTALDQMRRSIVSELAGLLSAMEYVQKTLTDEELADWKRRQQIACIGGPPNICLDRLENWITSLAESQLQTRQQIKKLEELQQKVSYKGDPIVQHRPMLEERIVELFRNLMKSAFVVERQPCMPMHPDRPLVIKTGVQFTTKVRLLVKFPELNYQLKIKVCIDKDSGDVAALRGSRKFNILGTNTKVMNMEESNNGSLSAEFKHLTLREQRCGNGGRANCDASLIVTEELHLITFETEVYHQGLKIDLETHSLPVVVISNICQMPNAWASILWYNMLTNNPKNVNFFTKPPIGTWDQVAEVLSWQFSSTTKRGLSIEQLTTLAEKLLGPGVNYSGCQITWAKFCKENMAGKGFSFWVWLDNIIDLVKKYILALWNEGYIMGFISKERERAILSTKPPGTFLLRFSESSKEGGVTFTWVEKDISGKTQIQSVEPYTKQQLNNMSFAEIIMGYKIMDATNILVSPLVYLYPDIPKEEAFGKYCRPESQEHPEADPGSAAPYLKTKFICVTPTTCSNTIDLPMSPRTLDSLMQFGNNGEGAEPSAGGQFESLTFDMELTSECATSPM
# Chain of Nuclear factor NF-kappa-B p105 subunit (Homo sapiens) (P19838 whole entry, looked up): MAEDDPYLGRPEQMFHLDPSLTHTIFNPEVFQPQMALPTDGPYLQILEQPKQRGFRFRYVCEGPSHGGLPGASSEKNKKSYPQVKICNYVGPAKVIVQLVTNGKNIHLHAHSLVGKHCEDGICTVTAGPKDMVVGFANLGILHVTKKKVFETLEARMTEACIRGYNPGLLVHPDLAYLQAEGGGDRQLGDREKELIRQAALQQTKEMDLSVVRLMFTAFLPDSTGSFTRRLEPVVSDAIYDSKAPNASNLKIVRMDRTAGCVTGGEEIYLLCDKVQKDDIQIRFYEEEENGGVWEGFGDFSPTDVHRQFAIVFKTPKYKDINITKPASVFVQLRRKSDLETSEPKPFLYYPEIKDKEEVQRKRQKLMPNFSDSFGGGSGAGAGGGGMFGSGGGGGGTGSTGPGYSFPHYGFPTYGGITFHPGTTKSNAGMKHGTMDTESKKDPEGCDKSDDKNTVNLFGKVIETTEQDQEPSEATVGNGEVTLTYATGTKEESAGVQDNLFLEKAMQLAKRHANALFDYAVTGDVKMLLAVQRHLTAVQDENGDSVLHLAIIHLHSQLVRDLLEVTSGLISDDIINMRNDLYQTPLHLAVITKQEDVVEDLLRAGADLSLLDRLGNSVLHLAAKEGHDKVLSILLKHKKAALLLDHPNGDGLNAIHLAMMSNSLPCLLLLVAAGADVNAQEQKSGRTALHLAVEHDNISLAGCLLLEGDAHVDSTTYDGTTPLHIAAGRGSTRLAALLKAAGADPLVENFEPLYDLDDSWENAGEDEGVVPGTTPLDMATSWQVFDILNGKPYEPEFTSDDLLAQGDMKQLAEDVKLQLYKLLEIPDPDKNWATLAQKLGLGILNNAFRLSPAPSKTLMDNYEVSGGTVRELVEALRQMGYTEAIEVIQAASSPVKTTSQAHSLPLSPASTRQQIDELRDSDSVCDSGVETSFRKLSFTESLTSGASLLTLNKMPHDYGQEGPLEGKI
structure (smiles),measurement,setting,value
CCCCOC(=O)c1ccccc1C(=O)OCCCC,outcome,[1],inactive
same,outcome,[2],inactive
same,outcome,[3],inactive
same,outcome,[4],inactive
same,outcome,[5],inactive
same,outcome,[6],inactive
same,outcome,[7],inactive
same,outcome,[8],inactive
same,outcome,[9],inactive
same,outcome,[10],inactive
same,outcome,[11],inactive
same,outcome,[12],inactive
same,outcome,[13],inactive
same,outcome,[14],inactive
same,outcome,[15],inactive
same,outcome,[16],inactive
same,outcome,[17],inactive
CCCCNC(=O)OCC#CI,outcome,[1],inactive
same,outcome,[2],inactive
same,outcome,[3],inactive
same,outcome,[4],inactive
same,outcome,[5],inactive
same,outcome,[6],inactive
same,outcome,[8],inactive
same,outcome,[9],inactive
same,outcome,[10],inactive
same,outcome,[11],inactive
same,outcome,[12],inactive
same,outcome,[13],inactive
same,outcome,[14],inactive
same,AC50,[15],50 µM (active)
same,AC50,[16],50 µM (active)
same,outcome,[17],inactive
Cc1c(F)c(F)c(COC(=O)C2C(/C=C(\Cl)C(F)(F)F)C2(C)C)c(F)c1F (stereo unspecified),outcome,[1],inactive
same,outcome,[2],inactive
same,outcome,[3],inactive
same,outcome,[4],inactive
same,outcome,[5],inactive
same,outcome,[6],inactive
same,outcome,[7],inactive
same,outcome,[8],inactive
same,outcome,[9],inactive
same,AC50,[10],12.3 µM (active)
same,outcome,[11],inactive
same,outcome,[12],inactive
same,outcome,[13],inactive
same,outcome,[14],inactive
same,outcome,[15],inactive
same,outcome,[16],inactive
same,outcome,[17],inactive
C=CCC1=C(C)[C@@H](OC(=O)[C@@H]2[C@@H](C=C(C)C)C2(C)C)CC1=O,AC50,[1],81.5 µM (active)
same,outcome,[2],inactive
same,outcome,[3],inactive
same,outcome,[4],inactive
same,outcome,[5],inactive
same,outcome,[6],inactive
same,outcome,[7],inactive
same,outcome,[8],inactive
same,outcome,[9],inactive
same,AC50,[10],50 µM (active)
same,outcome,[11],inactive
same,outcome,[12],inactive
same,outcome,[13],inactive
same,outcome,[15],inactive
same,outcome,[16],inactive
same,outcome,[17],inactive
C=CC1(C)OC(=O)N(c2cc(Cl)cc(Cl)c2)C1=O (stereo unspecified),outcome,[1],inactive
same,outcome,[3],inactive
same,outcome,[4],inactive
same,outcome,[5],inactive
same,outcome,[6],inactive
same,AC50,[18],34.1 µM (active)
same,outcome,[7],inactive
same,outcome,[8],inactive
same,outcome,[9],inactive
same,outcome,[10],inactive
same,AC50,[11],50 µM (active)
same,outcome,[12],inactive
same,outcome,[13],inactive
same,outcome,[14],inactive
same,outcome,[15],inactive
same,AC50,[16],28 µM (active)
same,outcome,[17],inactive
COC(=O)C=C(C)OP(=O)(OC)OC,outcome,[1],inactive
same,outcome,[2],inactive
same,outcome,[3],inactive
same,outcome,[4],inactive
same,outcome,[5],inactive
same,outcome,[6],inactive
same,outcome,[8],inactive
same,outcome,[9],inactive
same,outcome,[10],inactive
same,outcome,[11],inactive
same,outcome,[12],inactive
same,outcome,[13],inactive
same,outcome,[14],inactive
same,outcome,[15],inactive
same,outcome,[16],inactive
same,outcome,[17],inactive
CCCCNC(=O)n1c(NC(=O)OC)nc2ccccc21,outcome,[1],inactive
same,outcome,[2],inactive
same,outcome,[3],inactive
same,outcome,[4],inactive
same,outcome,[5],inactive
same,outcome,[6],inactive
same,outcome,[7],inactive
same,outcome,[8],inactive
same,outcome,[9],inactive
same,outcome,[10],inactive
same,outcome,[11],inactive
same,outcome,[12],inactive
same,outcome,[13],inactive
same,outcome,[14],inactive
same,outcome,[15],inactive
same,outcome,[16],inactive
same,outcome,[17],inactive

# — PubChem BioAssay (EPA / NIEHS)
